Laboratory results taken from PubChem BioAssay (NCI).
The panel holds about 83,000 compounds, 20% with a hit somewhere; the sample as a whole holds those more often.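 Cell lines were cultured in 96-well plates, exposed to a single compound concentration, and assessed for percent growth 48 hours later.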 Values without a mark were called inactive. The source made the active and inactive calls.

Each compound was assayed on M14 melanoma (assay: NCI-60 one-dose screen, 48 h (100 = growth as untreated, 0 = no growth, -100 = all killed)). Conditions: 10 µM unless noted.
Method: Growth inhibition of the M14 human tumor cell line is measured as a screen for anti-cancer activity. Cells are grown in 96 well plates and exposed to the test compound for 48 hours. Compounds are tested at a single concentration, which is 10^-5 M for most compounds. The reported endpoint is percent growth (GI% or GIPRCNT), where numbers from 0 - 100% represent growth inhibition, and numbers from -100% - 0 represent cell death. For example, a value of 40 represents 60% growth inhibition. A value of 0 means no net growth occurred over the course of the experiment. A value of -40 indicates 40% of cells at the beginning of the experiment died by the end of the experiment. A value of -100 means all cells are dead at the end of the experiment.
NCI-60 Human Tumor Cell Lines Screen was performed using the standard one-dose NCI protocol, which is described in more detail at https://dtp.cancer.gov/discovery_development/nci-60/default.htm.
Compounds with GIPRCNT values below 10 were considered active. Activity score was based on GIPRCNT using the following formula: […]
Score is 0 for GIPRCNT values of 100 or above, 50 for GIPRCNT values of 0, and 100 for GIPRCNT values of -100.

SMILES	growth
CCCCCCCCCCCCCCCCCC(=O)Nc1ccc(O)cc1	103%
O=S(=O)(Cc1cccc2c(CS(=O)(=O)c3ccc(Cl)cc3)cccc12)c1ccc(Cl)cc1	102%
CC(O)CCC(C)[N+](=O)[O-] (stereo not given)	106%
COc1ccccc1C(=O)Nc1cccc(-c2cc(=O)c3c(OC)c(OC)c(OC)cc3o2)c1	41.5%
Oc1ccc(N=Nc2ccc(N=Nc3ccccc3)cc2)cc1	26.7%
CCn1cnc(C[C@H](NC(=O)[C@@H](NC(=O)Nc2cc(C(F)(F)F)cc(C(F)(F)F)c2)C(C)C)C(=O)OC)c1	-93.8% [100 µM] (active)
COC(=O)/C=C/c1cc(O)c2oc(-c3ccc(O)c(O)c3)c(C(=O)OC)c2c1	21%
N#Cc1ccc(NC2c3ccccc3CC2O)cc1 (stereo not given)	106%
CC(=O)N1CCN(CCNC(=O)n2cc(-c3ccncc3)c(-c3ccc(O)c(Cl)c3)n2)CC1	70.2%
Clc1ccc(I)c2ccccc12	101%
Oc1ccccc1/C=N/N=C/c1c(O)ccc2ccccc12	80%
Cc1c(Cc2ccccc2)c(=O)oc2c(C)c(OCC(=O)n3nc(C#N)cc3N)ccc12	96.3%
CCCCCCCCCC(C)NC(=O)CCl (stereo not given)	107%
CCCC(C)c1cc(Cc2cc(Cl)cc(Cl)c2O)c(O)c(Cc2cc(Cl)cc(Cl)c2O)c1 (stereo not given)	7.97% (active)
CCOC(=O)NC1=NCC(C)(C)S1	103%
COC(=O)[C@H](Cc1cn(C)cn1)NC(=O)[C@@H](NC(=O)Nc1cc(C(F)(F)F)cc(C(F)(F)F)c1)C(C)(C)C	-85.2% [100 µM] (active)
NC(=O)CC(NC(=O)COc1ccc(Cl)cc1Cl)C(=O)O (stereo not given)	106%
CCOC(=O)CSSCC(=O)OCC	119%
COc1ccc(-c2nc(SCC(C)C)nc(Nc3ccc([N+](=O)[O-])cc3)c2C#N)cc1	103%
CCN(CCO)CCNc1ccc(C)c2sc3cc(OC)ccc3c(=O)c12	79.3%

SMILES	growth
COc1cc(-c2nn(-c3ccc(NC(=O)c4cc(Cl)cc(Cl)c4)cc3)cc2-c2ccncc2)ccc1Cl	62.9%
O=C(N/N=C\c1ccc(-c2ccc(Br)cc2)o1)c1cc2oc(-c3cccc(C(F)(F)F)c3)cc2[nH]1	117%
CCS(=O)(=O)OCCO[C@H]1Cc2cc3ccc(=O)oc3cc2OC1(C)C	104%
C/C=C/C/C=C/[C@H](C)C[C@H](O)[C@@H]1C[C@@H]2O[C@H]2/C=C/[C@H](O)[C@@H](O)/C=C/C[C@H](C)CC(=O)O1	81.5%
CCCCCCCCCCCCOC(=N)N(C)C	106%
O=C1C(Cl)=C(SC2=NCCN2)C(=O)c2ccccc21	4.35% (active)
CCCCCCN(CCCCCC)CCC(=O)Nc1ccc(S(=O)(=O)c2ccc(NC(=O)CCN(CCCCCC)CCCCCC)cc2)cc1	88.9%
O=C(CCCC(=O)Nc1ccc(Cn2nnc3cc(Cl)c(Cl)cc32)cc1)Nc1ccc(CN2N=NC3C=C(Cl)C(Cl)=CC32)cc1 (stereo not given)	87.2%
COC(=O)C1CC(=O)N(C(=O)Nc2ccc(Cl)cc2Cl)C1 (stereo not given)	94.1%
COC(=O)[C@H](Cc1cn(C)cn1)NC(=O)[C@H](Cc1c[nH]c2ccccc12)NC(=O)Nc1cc(C(F)(F)F)cc(C(F)(F)F)c1	-83.8% [100 µM] (active)
CC(C)C(=O)c1ccc(Cl)s1	101%
O=C(/C=C\c1ccccc1Cl)c1ccccc1	101%
CCOC(=O)c1ccc2n1CCCc1cnc(NC(C)=O)nc1-2	99.9%
Oc1ccc2ccccc2c1/C=N\Nc1ccccn1	-22.5% (active)
CC(=O)Nc1ccc(C(=O)/C=C/c2ccc(N(C)C)cc2)cc1	99.4%
Br/C(=N\Nc1nn[nH]n1)c1ccccc1	99%
CC(C)(C)OC(=O)N1C/C(=C\c2ccccc2)C(=O)/C(=C/c2ccccc2)C1	98.3%
O=C(Nc1ccc(-n2cc(-c3ccncc3)c(-c3ccc(Cl)c(O)c3)n2)cc1)c1cc(Cl)cc(Cl)c1	-49.1% (active)
O=C(NC1CCN(Cc2ccccc2)CC1)c1cc(-c2cccnc2)nc2ccc(Cl)cc12	77.9%
O=C1OC(c2ccc(-c3ccccc3)cc2)=C/C1=C/c1c2ccccc2cc2ccccc12	108%
